Out of some 5,500 compounds screened, about 2,000 (36%) were called active. Inconclusive results (about 18%) are left out. Rule as the data show it: active = normalized growth mostly below about 0.91 (no sharp cut-off); inconclusive = no clear call, values can overlap the other calls; inactive = mostly above about 0.92. The list shows a part of the results.
Assay: chemical genetic growth profiling, strain panel (AID 1159580);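 also: tested at 20 µM; growth read once vehicle control cultures reached saturation at 30 °C; 1 = growth at the plate median or of vehicle wells; lower values mean less growth of the strain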
Settings: growth OD

Measured: normalized growth

CO[C@@]1(NC(=O)C(C(=O)O)c2ccc(O)cc2)C(=O)N2C(C(=O)O)=C(CSc3nnnn3C)CO[C@@H]21 (some centres not stated)
inactive: S. cerevisiae deletion strains, locus YJR075W, strain HOC1, stronger effect = lower value 1.02 | S. cerevisiae deletion strains, locus YKL009W, strain mrt4, stronger effect = lower value 1 | S. cerevisiae deletion strains, locus YKL068W, stronger effect = lower value 1.01 | S. cerevisiae deletion strains, locus YKL085W, strain MDH1 (second series), stronger effect = lower value 1.01 | S. cerevisiae deletion strains, locus YKL085W, strain MDH1, stronger effect = lower value 1.01 | S. cerevisiae deletion strains, locus YKL160W, strain elf1, stronger effect = lower value 0.962 | S. cerevisiae deletion strains, locus YKL190W, strain CNB1, stronger effect = lower value 1.02 | S. cerevisiae deletion strains, locus YKR001C, strain vps1, stronger effect = lower value 1.02 | S. cerevisiae deletion strains, locus YKR026C, strain gcn3, stronger effect = lower value 0.998 | S. cerevisiae deletion strains, locus YKR091W, strain srl3, stronger effect = lower value 0.976 | S. cerevisiae deletion strains, locus YLL001W, strain dnm1, stronger effect = lower value 0.922 | S. cerevisiae deletion strains, locus YLL026W, stronger effect = lower value 0.986 | S. cerevisiae deletion strains, locus YLL041C, strain sdh2, stronger effect = lower value 0.988 | S. cerevisiae deletion strains, locus YLR027C, strain aat2, stronger effect = lower value 1 | S. cerevisiae deletion strains, locus YLR039C, strain RIC1, stronger effect = lower value 1.02 | S. cerevisiae deletion strains, locus YLR058C, strain SHM2, stronger effect = lower value 1.01 | S. cerevisiae deletion strains, locus YLR102C, strain apc9, stronger effect = lower value 1.02 | S. cerevisiae deletion strains, locus YLR113W, strain HOG1, stronger effect = lower value 0.995 | S. cerevisiae deletion strains, locus YLR221C, strain rsa3, stronger effect = lower value 0.945 | S. cerevisiae deletion strains, locus YLR258W, strain gsy2, stronger effect = lower value 0.984 | S. cerevisiae deletion strains, locus YLR262C, strain YPT6 (second series), stronger effect = lower value 0.946 | S. cerevisiae deletion strains, locus YLR262C, strain YPT6, stronger effect = lower value 0.999 | S. cerevisiae deletion strains, locus YLR268W, strain sec22, stronger effect = lower value 1.04 | S. cerevisiae deletion strains, locus YLR320W, strain mms22, stronger effect = lower value 0.967 | S. cerevisiae deletion strains, locus YLR330W, strain CHS5, stronger effect = lower value 1.01 | S. cerevisiae deletion strains, locus YLR342W, strain FKS1 (second series), stronger effect = lower value 0.996 | S. cerevisiae deletion strains, locus YLR342W, strain FKS1, stronger effect = lower value 0.99 | S. cerevisiae deletion strains, locus YLR357W, strain rsc2, stronger effect = lower value 0.945 | S. cerevisiae deletion strains, locus YLR370C, strain arc18, stronger effect = lower value 0.978 | S. cerevisiae deletion strains, locus YLR371W, strain rom2, stronger effect = lower value 1.03 | S. cerevisiae deletion strains, locus YLR384C, strain iki3, stronger effect = lower value 0.982 | S. cerevisiae deletion strains, locus YLR418C, strain cdc73, stronger effect = lower value 1.02 | S. cerevisiae deletion strains, locus YML016C, strain PPZ1, stronger effect = lower value 1 | S. cerevisiae deletion strains, locus YML032C, strain rad52, stronger effect = lower value 1.03 | S. cerevisiae deletion strains, locus YML120C, strain ndi1, stronger effect = lower value 0.951 | S. cerevisiae deletion strains, locus YML124C, strain tub3, stronger effect = lower value 1.01 | S. cerevisiae deletion strains, locus YMR058W, strain fet3, stronger effect = lower value 0.975 | S. cerevisiae deletion strains, locus YMR078C, strain ctf18, stronger effect = lower value 1.02 | S. cerevisiae deletion strains, locus YMR125W, strain sto1, stronger effect = lower value 0.953 | S. cerevisiae deletion strains, locus YMR129W, stronger effect = lower value 0.994 | S. cerevisiae deletion strains, locus YMR205C, strain PFK2, stronger effect = lower value 0.946 | S. cerevisiae deletion strains, locus YMR223W, strain ubp8, stronger effect = lower value 0.985 | S. cerevisiae deletion strains, locus YMR231W, strain pep5, stronger effect = lower value 0.991 | S. cerevisiae deletion strains, locus YMR263W, strain SAP30, stronger effect = lower value 1.02 | S. cerevisiae deletion strains, locus YMR307W, strain GAS1, stronger effect = lower value 0.971 | S. cerevisiae deletion strains, locus YNL067W, strain RPL9B, stronger effect = lower value 1.02 | S. cerevisiae deletion strains, locus YNL071W, strain lat1, stronger effect = lower value 0.989 | S. cerevisiae deletion strains, locus YNL128W, strain TEP1, stronger effect = lower value 1.01 | S. cerevisiae deletion strains, locus YNL153C, strain GIM3, stronger effect = lower value 1.01 | S. cerevisiae deletion strains, locus YNL183C, strain NPR1, stronger effect = lower value 0.949 | S. cerevisiae deletion strains, locus YNL209W, strain ssb2, stronger effect = lower value 0.978 | S. cerevisiae deletion strains, locus YNL233W, strain BNI4, stronger effect = lower value 1.01 | S. cerevisiae deletion strains, locus YNL248C, strain rpa49, stronger effect = lower value 1 | S. cerevisiae deletion strains, locus YNL250W, strain rad50, stronger effect = lower value 1.02 | S. cerevisiae deletion strains, locus YNL271C, strain bni1, stronger effect = lower value 1.01 | S. cerevisiae deletion strains, locus YNL298W, strain CLA4, stronger effect = lower value 1.02 | S. cerevisiae deletion strains, locus YNL307C, strain MCK1, stronger effect = lower value 1.01 | S. cerevisiae deletion strains, locus YNL322C, strain KRE1 (second series), stronger effect = lower value 0.971 | S. cerevisiae deletion strains, locus YNL322C, strain KRE1, stronger effect = lower value 1.01 | S. cerevisiae deletion strains, locus YNR049C, strain mso1, stronger effect = lower value 0.972 | S. cerevisiae deletion strains, locus YNR052C, strain pop2, stronger effect = lower value 1.02 | S. cerevisiae deletion strains, locus YOL006C, strain TOP1, stronger effect = lower value 1.06 | S. cerevisiae deletion strains, locus YOL012C, strain htz1 0.996 | S. cerevisiae deletion strains, locus YOL147C, strain pex11, stronger effect = lower value 1.01 | S. cerevisiae deletion strains, locus YOR001W, strain rrp6, stronger effect = lower value 1.01 | S. cerevisiae deletion strains, locus YOR061W, strain CKA2, stronger effect = lower value 1 | S. cerevisiae deletion strains, locus YOR069W, strain VPS5, stronger effect = lower value 1.01 | S. cerevisiae deletion strains, locus YOR070C, strain gyp1, stronger effect = lower value 0.992 | S. cerevisiae deletion strains, locus YOR080W, strain dia2, stronger effect = lower value 0.987 | S. cerevisiae deletion strains, locus YOR083W, strain WHI5, stronger effect = lower value 0.961 | S. cerevisiae deletion strains, locus YOR106W, strain vam3, stronger effect = lower value 0.973 | S. cerevisiae deletion strains, locus YOR136W, strain idh2, stronger effect = lower value 1.02 | S. cerevisiae deletion strains, locus YOR144C, strain elg1, stronger effect = lower value 1.02 | S. cerevisiae deletion strains, locus YOR184W, strain ser1, stronger effect = lower value 1.02 | S. cerevisiae deletion strains, locus YOR231W, strain MKK1, stronger effect = lower value 1 | S. cerevisiae deletion strains, locus YOR265W, strain rbl2, stronger effect = lower value 0.998 | S. cerevisiae deletion strains, locus YOR270C, strain vph1, stronger effect = lower value 0.967 | S. cerevisiae deletion strains, locus YOR290C, strain snf2, stronger effect = lower value 0.917 | S. cerevisiae deletion strains, locus YOR316C, strain cot1, stronger effect = lower value 1.02 | S. cerevisiae deletion strains, locus YPL051W, strain arl3, stronger effect = lower value 0.983 | S. cerevisiae deletion strains, locus YPL055C, strain LGE1, stronger effect = lower value 1.02 | S. cerevisiae deletion strains, locus YPL078C, strain atp4, stronger effect = lower value 0.97 | S. cerevisiae deletion strains, locus YPL106C, strain sse1, stronger effect = lower value 0.94 | S. cerevisiae deletion strains, locus YPL240C, strain hsp82, stronger effect = lower value 0.981 | S. cerevisiae deletion strains, locus YPL241C, strain CIN2, stronger effect = lower value 1 | S. cerevisiae deletion strains, locus YPL256C, strain CLN2, stronger effect = lower value 0.961 | S. cerevisiae deletion strains, locus YPR119W, strain clb2, stronger effect = lower value 1.02 | S. cerevisiae deletion strains, locus YPR141C, strain kar3, stronger effect = lower value 1.02 | S. cerevisiae deletion strains, locus YPR163C, strain tif3, stronger effect = lower value 1.02 | S. cerevisiae deletion strains, locus YPR167C, strain met16, stronger effect = lower value 1.02 | S. cerevisiae deletion strains, strain wtn01, stronger effect = lower value 1.02 | S. cerevisiae strains, strain wild type, stronger effect = lower value 1.01
